Data from ChEMBL document CHEMBL1961873, “Compounds: GSK PKIS; Assays: Nanosyn kinase panel” (2012).

Tests used:
[1] = target: 5'-AMP-activated protein kinase catalytic subunit alpha-2 (Homo sapiens) (UniProt P54646); settings: at 1 µM
[2] = target: T1, NUAK family SNF1-like kinase 1 (Homo sapiens) (UniProt O60285); settings: at 0.1 µM
T1 sequence (whole entry): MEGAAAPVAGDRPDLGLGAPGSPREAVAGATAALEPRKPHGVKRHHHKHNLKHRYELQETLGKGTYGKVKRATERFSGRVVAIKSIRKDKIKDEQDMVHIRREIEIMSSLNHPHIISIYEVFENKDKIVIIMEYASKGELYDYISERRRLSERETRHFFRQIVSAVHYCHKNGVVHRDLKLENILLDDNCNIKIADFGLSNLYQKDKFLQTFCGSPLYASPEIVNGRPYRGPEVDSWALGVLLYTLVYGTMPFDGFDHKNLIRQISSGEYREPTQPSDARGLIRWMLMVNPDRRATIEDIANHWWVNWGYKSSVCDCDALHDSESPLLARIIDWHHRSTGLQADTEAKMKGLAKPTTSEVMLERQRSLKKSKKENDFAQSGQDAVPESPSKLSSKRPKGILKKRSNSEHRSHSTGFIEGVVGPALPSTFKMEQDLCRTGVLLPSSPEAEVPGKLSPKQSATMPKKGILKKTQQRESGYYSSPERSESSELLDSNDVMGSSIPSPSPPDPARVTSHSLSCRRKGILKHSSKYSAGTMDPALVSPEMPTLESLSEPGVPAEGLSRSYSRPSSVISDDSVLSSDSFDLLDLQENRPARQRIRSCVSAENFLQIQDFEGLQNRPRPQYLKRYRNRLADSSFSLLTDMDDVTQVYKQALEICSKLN

[3] = target: T1, NUAK family SNF1-like kinase 1 (Homo sapiens); settings: at 1 µM
[4] = target: T2, Serine/threonine-protein kinase BRSK1 (Homo sapiens) (UniProt Q8TDC3); settings: at 0.1 µM
T2 sequence (whole entry): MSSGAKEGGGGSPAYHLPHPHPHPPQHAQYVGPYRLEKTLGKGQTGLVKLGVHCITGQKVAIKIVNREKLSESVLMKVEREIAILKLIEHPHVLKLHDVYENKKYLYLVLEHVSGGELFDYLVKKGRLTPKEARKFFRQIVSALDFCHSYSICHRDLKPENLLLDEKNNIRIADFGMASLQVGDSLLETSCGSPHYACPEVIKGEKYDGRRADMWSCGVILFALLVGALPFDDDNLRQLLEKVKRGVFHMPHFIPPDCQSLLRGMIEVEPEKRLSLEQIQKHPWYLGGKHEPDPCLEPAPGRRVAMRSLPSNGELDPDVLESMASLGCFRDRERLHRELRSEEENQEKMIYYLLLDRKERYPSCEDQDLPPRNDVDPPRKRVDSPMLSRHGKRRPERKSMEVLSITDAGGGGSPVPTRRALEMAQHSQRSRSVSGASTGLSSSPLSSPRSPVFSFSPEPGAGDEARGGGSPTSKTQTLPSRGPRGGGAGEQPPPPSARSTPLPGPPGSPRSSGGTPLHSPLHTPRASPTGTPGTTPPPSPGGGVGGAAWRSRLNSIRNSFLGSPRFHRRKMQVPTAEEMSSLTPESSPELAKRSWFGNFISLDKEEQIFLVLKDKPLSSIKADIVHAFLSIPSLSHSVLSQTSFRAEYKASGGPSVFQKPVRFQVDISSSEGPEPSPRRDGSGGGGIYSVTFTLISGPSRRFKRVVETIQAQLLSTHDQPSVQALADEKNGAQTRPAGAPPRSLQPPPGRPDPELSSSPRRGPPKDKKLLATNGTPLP

[5] = target: T2, Serine/threonine-protein kinase BRSK1 (Homo sapiens); settings: at 1 µM
[6] = target: T3, Serine/threonine-protein kinase BRSK2 (Homo sapiens) (UniProt Q8IWQ3); settings: at 0.1 µM
T3 sequence (whole entry): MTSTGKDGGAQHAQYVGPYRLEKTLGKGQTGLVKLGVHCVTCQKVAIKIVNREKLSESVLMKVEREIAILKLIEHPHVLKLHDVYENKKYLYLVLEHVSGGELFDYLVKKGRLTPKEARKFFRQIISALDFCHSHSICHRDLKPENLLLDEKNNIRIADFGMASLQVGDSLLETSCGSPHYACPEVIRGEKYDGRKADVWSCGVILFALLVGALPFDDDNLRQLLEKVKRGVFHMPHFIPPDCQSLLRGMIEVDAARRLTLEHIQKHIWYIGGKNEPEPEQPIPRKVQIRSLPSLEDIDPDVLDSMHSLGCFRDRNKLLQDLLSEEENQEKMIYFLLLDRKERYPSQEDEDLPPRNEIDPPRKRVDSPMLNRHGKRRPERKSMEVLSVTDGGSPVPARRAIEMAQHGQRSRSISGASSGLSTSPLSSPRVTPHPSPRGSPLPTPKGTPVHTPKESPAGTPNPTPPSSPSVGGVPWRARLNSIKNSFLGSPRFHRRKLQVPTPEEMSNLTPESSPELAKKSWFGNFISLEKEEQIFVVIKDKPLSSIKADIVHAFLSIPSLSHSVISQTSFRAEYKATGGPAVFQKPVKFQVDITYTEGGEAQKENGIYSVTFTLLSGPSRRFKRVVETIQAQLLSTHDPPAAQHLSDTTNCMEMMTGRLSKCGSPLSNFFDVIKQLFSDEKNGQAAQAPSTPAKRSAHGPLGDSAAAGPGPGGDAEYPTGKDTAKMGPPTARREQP

[7] = target: T3, Serine/threonine-protein kinase BRSK2 (Homo sapiens); settings: at 1 µM
[8] = target: Calcium/calmodulin-dependent protein kinase type 1D (Homo sapiens) (UniProt Q8IU85); settings: at 0.1 µM
Calcium/calmodulin-dependent protein kinase type 1D (Homo sapiens), sequence (Q8IU85 whole entry, looked up): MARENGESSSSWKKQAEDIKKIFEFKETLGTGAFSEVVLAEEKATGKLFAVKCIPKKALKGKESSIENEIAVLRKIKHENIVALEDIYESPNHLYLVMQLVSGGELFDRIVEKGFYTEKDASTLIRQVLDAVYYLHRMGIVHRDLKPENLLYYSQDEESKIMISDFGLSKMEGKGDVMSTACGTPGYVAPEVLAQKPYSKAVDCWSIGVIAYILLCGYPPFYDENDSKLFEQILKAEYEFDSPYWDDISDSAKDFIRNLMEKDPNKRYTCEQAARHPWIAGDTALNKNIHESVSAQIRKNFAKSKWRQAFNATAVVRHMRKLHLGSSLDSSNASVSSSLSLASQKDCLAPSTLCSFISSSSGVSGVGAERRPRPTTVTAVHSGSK

[9] = target: Calcium/calmodulin-dependent protein kinase type 1D (Homo sapiens) (UniProt Q8IU85); settings: at 1 µM
[10] = target: Calcium/calmodulin-dependent protein kinase type II subunit alpha (Homo sapiens) (UniProt Q9UQM7); settings: at 0.1 µM;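 also: reported values are averages (mean inhibition of CAMK2A)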
Calcium/calmodulin-dependent protein kinase type II subunit alpha (Homo sapiens), sequence (Q9UQM7 whole entry): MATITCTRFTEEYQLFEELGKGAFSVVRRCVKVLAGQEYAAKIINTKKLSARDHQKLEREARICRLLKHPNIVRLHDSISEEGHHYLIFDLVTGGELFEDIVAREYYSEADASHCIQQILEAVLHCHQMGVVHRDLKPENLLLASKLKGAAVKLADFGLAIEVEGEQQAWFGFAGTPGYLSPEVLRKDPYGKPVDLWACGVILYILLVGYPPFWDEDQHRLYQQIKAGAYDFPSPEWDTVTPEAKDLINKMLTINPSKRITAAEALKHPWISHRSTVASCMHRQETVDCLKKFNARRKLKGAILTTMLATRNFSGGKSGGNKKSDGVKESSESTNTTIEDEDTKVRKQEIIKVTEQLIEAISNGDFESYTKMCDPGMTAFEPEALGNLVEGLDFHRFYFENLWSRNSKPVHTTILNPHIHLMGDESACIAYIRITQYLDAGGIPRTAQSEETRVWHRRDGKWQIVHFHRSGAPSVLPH

5'-AMP-activated protein kinase catalytic subunit alpha-2 (Homo sapiens), sequence (P54646 whole entry, looked up): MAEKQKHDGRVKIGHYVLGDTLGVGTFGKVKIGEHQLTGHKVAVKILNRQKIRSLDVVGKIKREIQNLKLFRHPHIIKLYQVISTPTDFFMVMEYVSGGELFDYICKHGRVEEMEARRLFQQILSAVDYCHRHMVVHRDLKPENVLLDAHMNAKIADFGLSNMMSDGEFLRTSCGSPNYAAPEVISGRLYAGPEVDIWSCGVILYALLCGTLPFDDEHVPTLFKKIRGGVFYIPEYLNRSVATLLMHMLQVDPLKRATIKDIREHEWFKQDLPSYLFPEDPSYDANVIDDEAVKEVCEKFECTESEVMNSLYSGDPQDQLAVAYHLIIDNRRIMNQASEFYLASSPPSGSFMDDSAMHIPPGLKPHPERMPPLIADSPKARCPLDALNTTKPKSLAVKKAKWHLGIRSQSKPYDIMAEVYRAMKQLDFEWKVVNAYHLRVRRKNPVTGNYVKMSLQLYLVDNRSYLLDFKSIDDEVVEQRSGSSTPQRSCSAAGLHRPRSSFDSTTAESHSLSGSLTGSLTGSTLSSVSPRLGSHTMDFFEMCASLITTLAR

COc1cccc(/C=N/Nc2ncnc3c2cnn3-c2cccc(OC)c2)c1
inhibition [1]: 2.83%
inhibition [2]: 1.95%
inhibition [3]: 3.7%
inhibition [4]: 0.47%
inhibition [5]: -0.97%
inhibition [6]: 1.04%
inhibition [7]: 2.41%
inhibition [8]: -0.14%
inhibition [9]: 0.89%
inhibition [10]: 0.99%

NC(=O)c1ccc(Oc2nccc(-c3c(-c4ccc(F)cc4)ncn3C3CCNCC3)n2)cc1
inhibition [1]: 3.28%
inhibition [2]: 1.39%
inhibition [3]: 2.27%
inhibition [4]: 2.39%
inhibition [5]: -0.49%
inhibition [6]: 1.13%
inhibition [7]: 1.56%
inhibition [8]: 0.06%
inhibition [9]: 2.62%
inhibition [10]: 3.03%

COc1cc(Nc2ncc(-c3ccccc3)o2)cc(OC)c1OC
inhibition [1]: 5.35%
inhibition [2]: 24.4%
inhibition [3]: 61%
inhibition [4]: -0.43%
inhibition [5]: 5.91%
inhibition [6]: 0.44%
inhibition [7]: 10.5%
inhibition [8]: -1.93%
inhibition [9]: -0.01%
inhibition [10]: -3.81%

Fc1ccc(-c2ncn(C3CCNCC3)c2-c2ccnc(Oc3ccc(F)c(F)c3)n2)cc1
inhibition [1]: 4.77%
inhibition [2]: 2.44%
inhibition [3]: 6.58%
inhibition [4]: 1.29%
inhibition [5]: 3.93%
inhibition [6]: 3.75%
inhibition [7]: 5.29%
inhibition [8]: -1.15%
inhibition [9]: -1.08%
inhibition [10]: 2.48%

COc1ccc2ncn(-c3cc(O[C@H](C)c4ccccc4Cl)c(C(N)=O)s3)c2c1
inhibition [1]: 1.17%
inhibition [2]: 0.64%
inhibition [3]: 15.7%
inhibition [4]: 2.58%
inhibition [5]: 17.8%
inhibition [6]: 6.22%
inhibition [7]: 28.1%
inhibition [8]: -1.85%
inhibition [9]: -1.6%
inhibition [10]: 1.3%

Fc1ccc(-c2nc3n(c2-c2ccncc2)CCS3)cc1
inhibition [1]: 5.23%
inhibition [2]: 0.54%
inhibition [3]: 2.44%
inhibition [4]: 0.25%
inhibition [5]: 0.24%
inhibition [6]: 0.52%
inhibition [7]: 0.5%
inhibition [8]: 0.49%
inhibition [9]: -0.26%
inhibition [10]: 3.63%

NCc1ccc(-n2c(-c3nonc3N)nc3cnccc32)cc1
inhibition [1]: 8.19%
inhibition [2]: 4.91%
inhibition [3]: 7.23%
inhibition [4]: 4.76%
inhibition [5]: 6.27%
inhibition [6]: 4.11%
inhibition [7]: 8.49%
inhibition [8]: 2.03%
inhibition [9]: 4.78%
inhibition [10]: 4.91%

COc1cc2ncn(-c3cc(OCc4cccs4)c(C(N)=O)s3)c2cc1OC
inhibition [1]: 5.5%
inhibition [2]: 20.1%
inhibition [3]: 63.2%
inhibition [4]: 9%
inhibition [5]: 50%
inhibition [6]: 16.6%
inhibition [7]: 60.6%
inhibition [8]: 0.15%
inhibition [9]: 0.12%
inhibition [10]: 2.87%

COc1ccc2cc(-c3c(-c4ccncc4)nc(-c4ccc(S(C)(=O)=O)cc4C)n3C)ccc2c1
inhibition [1]: 3.5%
inhibition [2]: -2.12%
inhibition [3]: 4.31%
inhibition [4]: 1.72%
inhibition [5]: 1.23%
inhibition [6]: 1.12%
inhibition [7]: 3.04%
inhibition [8]: 1.08%
inhibition [9]: 1.85%
inhibition [10]: 2.82%

CCC(=O)Nc1ccc(C)c(-c2ccc(C(=O)NCC3CC3)cc2)c1
inhibition [1]: 2.49%
inhibition [2]: 0.85%
inhibition [3]: 1.36%
inhibition [4]: 1.35%
inhibition [5]: 0.24%
inhibition [6]: 1.47%
inhibition [7]: 2.78%
inhibition [8]: 0.77%
inhibition [9]: 1.64%
inhibition [10]: 1.27%

Cc1ccc(C(=O)NC(C)C)cc1-c1ccc(C(=O)NCC2CC2)cc1
inhibition [1]: -5.48%
inhibition [2]: 3.9%
inhibition [3]: 3.92%
inhibition [4]: 1.12%
inhibition [5]: -1.28%
inhibition [6]: 0.51%
inhibition [7]: 1.61%
inhibition [8]: -1.04%
inhibition [9]: 0.57%
inhibition [10]: -4.62%

O=C(Nc1ccc(Oc2ccc3[nH]c(NC(=O)c4ccccc4)nc3c2)cc1)Nc1cc(C(F)(F)F)ccc1F
inhibition [1]: 4.55%
inhibition [2]: 1.15%
inhibition [3]: 3.05%
inhibition [4]: 0.18%
inhibition [5]: 0.16%
inhibition [6]: 1.2%
inhibition [7]: 2.83%
inhibition [8]: -0.03%
inhibition [9]: 1.95%
inhibition [10]: 2.8%

Fc1ccc(-c2ncn(CCCN3CCOCC3)c2-c2ccncc2)cc1
inhibition [1]: 2.58%
inhibition [2]: 0.22%
inhibition [3]: 3.87%
inhibition [4]: 1.09%
inhibition [5]: 1.49%
inhibition [6]: 1.32%
inhibition [7]: -0.21%
inhibition [8]: 1.77%
inhibition [9]: 1.54%
inhibition [10]: 0.57%

CCN(CC)Cc1ccc(Nc2nccc(-c3cnn4ncccc34)n2)cc1
inhibition [1]: 12.7%
inhibition [2]: 69%
inhibition [3]: 84.3%
inhibition [4]: 3.36%
inhibition [5]: 3.16%
inhibition [6]: 2.2%
inhibition [7]: 10.6%
inhibition [8]: -0.62%
inhibition [9]: 4.23%
inhibition [10]: 2.6%

Cc1ccc(NC(=O)c2ccoc2)cc1-c1ccc(C(=O)NCC2CC2)cc1
inhibition [1]: 1.09%
inhibition [2]: -0.47%
inhibition [3]: -0.78%
inhibition [4]: 0%
inhibition [5]: 0.43%
inhibition [6]: 1.99%
inhibition [7]: 0.95%
inhibition [8]: -0.63%
inhibition [9]: -1.53%
inhibition [10]: 1.08%

COc1cc(Nc2ncc3c(C)nc(-c4cccc(C(F)(F)F)c4)n3n2)cc(OC)c1OC
inhibition [1]: 25%
inhibition [2]: 35.4%
inhibition [3]: 65.3%
inhibition [4]: 4.57%
inhibition [5]: 7.57%
inhibition [6]: 5.62%
inhibition [7]: 9.19%
inhibition [8]: -1.94%
inhibition [9]: -0.82%
inhibition [10]: 2.25%

CS(=O)(=O)CCNCc1ccc(-c2ccc3ncnc(Nc4ccc(OCc5ccccc5)c(Br)c4)c3c2)o1
inhibition [1]: -0.88%
inhibition [2]: -0.46%
inhibition [3]: 0.63%
inhibition [4]: -1.34%
inhibition [5]: 2.21%
inhibition [6]: 1.54%
inhibition [7]: 2.06%
inhibition [8]: -1.35%
inhibition [9]: -0.82%
inhibition [10]: 2.7%
